Test results: PubChem BioAssay AID1159580 (chemical genetic matrix, 2015)
About 2,000 (36%) of roughly 5,500 compounds were called active. Inconclusive results (about 18%) are left out. Cut-off read from the data, not from the text of the source: active = normalized growth mostly below about 0.91 (no sharp cut-off); inconclusive = no clear call, values can overlap the other calls; inactive = mostly above about 0.92. Some of the results follow.

Experiment: chemical genetic growth profiling, strain panel (AID 1159580);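 note: tested at 20 µM; growth read once vehicle control cultures reached saturation at 30 °C; 1 = growth at the plate median or of vehicle wells; lower values mean less growth of the strain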
Settings: growth OD

Measured: normalized growth

CNC(=O)Oc1ccccc1OC(C)C
inactive: S. cerevisiae deletion strains, locus YJR043C, strain POL32, stronger effect = lower value 1.01 | S. cerevisiae deletion strains, locus YJR075W, strain HOC1, stronger effect = lower value 1.02 | S. cerevisiae deletion strains, locus YKL009W, strain mrt4, stronger effect = lower value 0.986 | S. cerevisiae deletion strains, locus YKL068W, stronger effect = lower value 0.991 | S. cerevisiae deletion strains, locus YKL085W, strain MDH1 (second series), stronger effect = lower value 0.982 | S. cerevisiae deletion strains, locus YKL085W, strain MDH1, stronger effect = lower value 0.982 | S. cerevisiae deletion strains, locus YKL160W, strain elf1, stronger effect = lower value 0.996 | S. cerevisiae deletion strains, locus YKL190W, strain CNB1, stronger effect = lower value 1.01 | S. cerevisiae deletion strains, locus YKR001C, strain vps1, stronger effect = lower value 0.99 | S. cerevisiae deletion strains, locus YKR026C, strain gcn3, stronger effect = lower value 0.993 | S. cerevisiae deletion strains, locus YKR091W, strain srl3, stronger effect = lower value 0.989 | S. cerevisiae deletion strains, locus YLL001W, strain dnm1, stronger effect = lower value 0.995 | S. cerevisiae deletion strains, locus YLL026W, stronger effect = lower value 0.986 | S. cerevisiae deletion strains, locus YLL041C, strain sdh2, stronger effect = lower value 0.994 | S. cerevisiae deletion strains, locus YLR027C, strain aat2, stronger effect = lower value 0.995 | S. cerevisiae deletion strains, locus YLR039C, strain RIC1, stronger effect = lower value 1.05 | S. cerevisiae deletion strains, locus YLR058C, strain SHM2, stronger effect = lower value 1.02 | S. cerevisiae deletion strains, locus YLR102C, strain apc9, stronger effect = lower value 0.988 | S. cerevisiae deletion strains, locus YLR221C, strain rsa3, stronger effect = lower value 0.986 | S. cerevisiae deletion strains, locus YLR258W, strain gsy2, stronger effect = lower value 0.984 | S. cerevisiae deletion strains, locus YLR262C, strain YPT6 (second series), stronger effect = lower value 1.01 | S. cerevisiae deletion strains, locus YLR262C, strain YPT6, stronger effect = lower value 1.06 | S. cerevisiae deletion strains, locus YLR268W, strain sec22, stronger effect = lower value 0.99 | S. cerevisiae deletion strains, locus YLR320W, strain mms22, stronger effect = lower value 0.987 | S. cerevisiae deletion strains, locus YLR330W, strain CHS5, stronger effect = lower value 1.02 | S. cerevisiae deletion strains, locus YLR342W, strain FKS1 (second series), stronger effect = lower value 1 | S. cerevisiae deletion strains, locus YLR342W, strain FKS1, stronger effect = lower value 0.99 | S. cerevisiae deletion strains, locus YLR357W, strain rsc2, stronger effect = lower value 0.953 | S. cerevisiae deletion strains, locus YLR370C, strain arc18, stronger effect = lower value 0.992 | S. cerevisiae deletion strains, locus YLR371W, strain rom2, stronger effect = lower value 0.987 | S. cerevisiae deletion strains, locus YLR384C, strain iki3, stronger effect = lower value 0.99 | S. cerevisiae deletion strains, locus YLR418C, strain cdc73, stronger effect = lower value 0.97 | S. cerevisiae deletion strains, locus YML016C, strain PPZ1, stronger effect = lower value 1.03 | S. cerevisiae deletion strains, locus YML032C, strain rad52, stronger effect = lower value 0.989 | S. cerevisiae deletion strains, locus YML120C, strain ndi1, stronger effect = lower value 0.986 | S. cerevisiae deletion strains, locus YML124C, strain tub3, stronger effect = lower value 0.991 | S. cerevisiae deletion strains, locus YMR058W, strain fet3, stronger effect = lower value 0.989 | S. cerevisiae deletion strains, locus YMR078C, strain ctf18, stronger effect = lower value 0.985 | S. cerevisiae deletion strains, locus YMR125W, strain sto1, stronger effect = lower value 0.957 | S. cerevisiae deletion strains, locus YMR129W, stronger effect = lower value 0.995 | S. cerevisiae deletion strains, locus YMR205C, strain PFK2, stronger effect = lower value 0.984 | S. cerevisiae deletion strains, locus YMR223W, strain ubp8, stronger effect = lower value 0.986 | S. cerevisiae deletion strains, locus YMR231W, strain pep5, stronger effect = lower value 0.988 | S. cerevisiae deletion strains, locus YMR263W, strain SAP30, stronger effect = lower value 1.03 | S. cerevisiae deletion strains, locus YMR307W, strain GAS1, stronger effect = lower value 0.988 | S. cerevisiae deletion strains, locus YNL067W, strain RPL9B, stronger effect = lower value 1.03 | S. cerevisiae deletion strains, locus YNL071W, strain lat1, stronger effect = lower value 1 | S. cerevisiae deletion strains, locus YNL128W, strain TEP1, stronger effect = lower value 1.02 | S. cerevisiae deletion strains, locus YNL153C, strain GIM3, stronger effect = lower value 1.02 | S. cerevisiae deletion strains, locus YNL209W, strain ssb2, stronger effect = lower value 0.994 | S. cerevisiae deletion strains, locus YNL233W, strain BNI4, stronger effect = lower value 0.982 | S. cerevisiae deletion strains, locus YNL248C, strain rpa49, stronger effect = lower value 0.979 | S. cerevisiae deletion strains, locus YNL250W, strain rad50, stronger effect = lower value 0.979 | S. cerevisiae deletion strains, locus YNL271C, strain bni1, stronger effect = lower value 0.968 | S. cerevisiae deletion strains, locus YNL298W, strain CLA4, stronger effect = lower value 0.98 | S. cerevisiae deletion strains, locus YNL307C, strain MCK1, stronger effect = lower value 0.992 | S. cerevisiae deletion strains, locus YNL322C, strain KRE1 (second series), stronger effect = lower value 0.98 | S. cerevisiae deletion strains, locus YNL322C, strain KRE1, stronger effect = lower value 1.01 | S. cerevisiae deletion strains, locus YNR049C, strain mso1, stronger effect = lower value 0.989 | S. cerevisiae deletion strains, locus YNR052C, strain pop2, stronger effect = lower value 0.986 | S. cerevisiae deletion strains, locus YOL006C, strain TOP1, stronger effect = lower value 1.06 | S. cerevisiae deletion strains, locus YOL012C, strain htz1 0.953 | S. cerevisiae deletion strains, locus YOL147C, strain pex11, stronger effect = lower value 0.993 | S. cerevisiae deletion strains, locus YOR001W, strain rrp6, stronger effect = lower value 0.998 | S. cerevisiae deletion strains, locus YOR061W, strain CKA2, stronger effect = lower value 1.01 | S. cerevisiae deletion strains, locus YOR069W, strain VPS5, stronger effect = lower value 1.01 | S. cerevisiae deletion strains, locus YOR070C, strain gyp1, stronger effect = lower value 0.986 | S. cerevisiae deletion strains, locus YOR080W, strain dia2, stronger effect = lower value 0.963 | S. cerevisiae deletion strains, locus YOR083W, strain WHI5, stronger effect = lower value 0.995 | S. cerevisiae deletion strains, locus YOR106W, strain vam3, stronger effect = lower value 0.991 | S. cerevisiae deletion strains, locus YOR136W, strain idh2, stronger effect = lower value 0.992 | S. cerevisiae deletion strains, locus YOR144C, strain elg1, stronger effect = lower value 0.995 | S. cerevisiae deletion strains, locus YOR184W, strain ser1, stronger effect = lower value 0.991 | S. cerevisiae deletion strains, locus YOR265W, strain rbl2, stronger effect = lower value 0.985 | S. cerevisiae deletion strains, locus YOR270C, strain vph1, stronger effect = lower value 1 | S. cerevisiae deletion strains, locus YOR290C, strain snf2, stronger effect = lower value 1 | S. cerevisiae deletion strains, locus YOR316C, strain cot1, stronger effect = lower value 0.992 | S. cerevisiae deletion strains, locus YPL051W, strain arl3, stronger effect = lower value 0.995 | S. cerevisiae deletion strains, locus YPL055C, strain LGE1, stronger effect = lower value 1.03 | S. cerevisiae deletion strains, locus YPL078C, strain atp4, stronger effect = lower value 0.998 | S. cerevisiae deletion strains, locus YPL106C, strain sse1, stronger effect = lower value 0.98 | S. cerevisiae deletion strains, locus YPL240C, strain hsp82, stronger effect = lower value 1 | S. cerevisiae deletion strains, locus YPL241C, strain CIN2, stronger effect = lower value 1.01 | S. cerevisiae deletion strains, locus YPR119W, strain clb2, stronger effect = lower value 0.994 | S. cerevisiae deletion strains, locus YPR141C, strain kar3, stronger effect = lower value 0.978 | S. cerevisiae deletion strains, locus YPR163C, strain tif3, stronger effect = lower value 0.987 | S. cerevisiae deletion strains, locus YPR167C, strain met16, stronger effect = lower value 0.989 | S. cerevisiae deletion strains, strain wtn01, stronger effect = lower value 0.984 | S. cerevisiae strains, strain wild type, stronger effect = lower value 1.01
